In test [1] the target is Nuclear respiratory factor 1 (Homo sapiens) (UniProt Q16656). As to the kind of experiment: ATG_NRF1_CIS: Attagene CIS-FACTORIAL HepG2 Assay for human Nuclear Respiratory Factor 1 (NRF1) Orphan Gene (AID 2282987). To be noted: HepG2 NRF1 cis-element reporter, Attagene multiplex; actives raise or lower the signal. In outline: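 Human hepatoma HepG2 cells carrying transfected promoter-regulated reporter units were incubated with test chemicals for 24 h. Reporter transcripts were measured by RT-PCR plus capillary electrophoresis, and endpoints derived by bidirectional fitting with DMSO as baseline.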

In test [2] the target is Myc proto-oncogene protein (Homo sapiens) (UniProt P01106). As to the kind of experiment: ATG_Myc_CIS: Attagene CIS-FACTORIAL HepG2 Assay for human Myelocytomatosis (Myc) Proto-Oncogene Transcription Factor (AID 2282990). To be noted: HepG2, Attagene cis-reporter transcription factor activity; actives raise or lower the signal. The method in brief:
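Cells of the HepG2 human liver line bear multiple cis-driven reporter transcription units. Reporter mRNA after 24 h exposure is reverse-transcribed, amplified, labelled and resolved by capillary electrophoresis, with gain- or loss-of-signal fitting relative to DMSO.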

Test [3] is described as follows: ATG_NF_kB_CIS: Attagene CIS-FACTORIAL HepG2 Assay for human Nuclear Factor Kappa B (NF-kB) (AID 2282991). To be noted: HepG2 Attagene cis-factorial NF-kB reporter mRNA; actives raise or lower the signal. The method in brief: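 Multiplexed cis-reporter assay in transiently transfected HepG2. 24 h treatment; RNA isolated, RT-PCR, labelled fragments resolved by CE. DMSO baseline.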

A short description of test [4]: ATG_NRF2_ARE_CIS: Attagene CIS-FACTORIAL HepG2 Assay for human Nuclear Factor Erythroid 2 Related Factor 2 (NFR2) response to Antioxidant Response Elements (ARE) (AID 2282992).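 For AC50: reporter mRNA level measured by RT-PCR and capillary electrophoresis fluorescence.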 The following applies: HepG2 Attagene ARE/NRF2 reporter, transcription factor activity; actives raise or lower the signal. In outline: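 Cis-factorial assay: transfected HepG2 reporter library, 24 h dosing, mRNA readout via RT-PCR/CE; DMSO-referenced bidirectional analysis.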

A short description of test [5]: ATG_Oct_MLP_CIS: Attagene CIS-FACTORIAL HepG2 Assay for human Octamer-Binding Transcription Factor (Oct) (AID 2282993). To be noted: HepG2 Attagene cis-factorial Oct reporter, mRNA; actives raise or lower the signal. In outline: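 HepG2 cells transiently transfected with cis-element-driven reporter transcription units (endogenous TF activity); 24 h compound exposure. Reporter mRNA quantified by RT-PCR, 6-FAM labelling, HpaI digestion and capillary electrophoresis; bidirectional fit versus DMSO baseline.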

Test [6] addresses Cellular tumor antigen p53 (Homo sapiens) (UniProt P04637). As to the kind of experiment: ATG_p53_CIS: Attagene CIS-FACTORIAL HepG2 Assay for human p53 Transcription Factor (AID 2282994). The following applies: HepG2 p53 cis-element reporter, Attagene mRNA; actives raise or lower the signal. In outline: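 Using HepG2 hepatoma cells carrying cis-acting multiplexed reporters, mRNA induction is detected after a 24 h exposure. Gain- and loss-of-signal responses are fitted relative to DMSO-treated cells.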

Test [7] is described as follows: BSK_3C_TissueFactor: BioMAP Diversity Plus: 3C Assay for Tissue Factor Biomarker Activity (AID 2282997). The following applies: BioMAP 3C HUVEC, tissue factor biomarker readout; actives raise or lower the signal. The method in brief: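 Human vascular primary cells (umbilical vein endothelium) received test chemical; Tissue Factor was determined by ELISA at 24 h, and both gain and loss of signal versus DMSO were fitted.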

Test [8] is described as follows: BSK_3C_uPAR: BioMAP Diversity Plus: 3C Assay for Urokinase-type plasminogen activator receptor (uPAR) Biomarker Activity (AID 2282998). The following applies: BioMAP 3C HUVEC, uPAR biomarker ELISA; actives raise or lower the signal. The method in brief:
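Primary human umbilical vein endothelial cells, 3C system; surface uPAR measured by ELISA 24 h after dosing. Cytotoxicity via SRB total protein in parallel cultures; bidirectional fit against DMSO.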

The nature of test [9]: BSK_3C_VCAM1: BioMAP Diversity Plus: 3C Assay for Vascular cell adhesion molecule 1 (VCAM1) Biomarker Activity (AID 2282999). The following applies: BioMAP 3C HUVEC, VCAM1 ELISA, cytokine-stimulated; actives raise or lower the signal. The method in brief: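 Endothelial cells from human umbilical vein are treated with test chemical. At 24 h, VCAM-1 is measured by ELISA, and responses in either direction are fitted relative to DMSO.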
For orientation: ELISA stands for enzyme-linked immunosorbent assay.

A short description of test [10]: BSK_4H_Eotaxin3: BioMAP Diversity Plus: 4H Assay for Eotaxin 3 Biomarker Activity (AID 2283000).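 For outcome: CCL26 protein level quantified by ELISA in parallel with SRB cytotoxicity check.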 To be noted: primary human endothelial cells (HUVEC); actives raise or lower the signal. In outline:
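Readout is Eotaxin-3 (CCL26) level by ELISA in primary human umbilical vein endothelial cells harvested 24 h after chemical exposure; activity fitted in both directions against DMSO control.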

The target of test [11] is human Peroxisome Proliferator-activated Receptor alpha (PPARa), PPARA (gene 5465) (UniProt Q07869). Kind of test: ATG_PPARa_TRANS: Attagene TRANS-FACTORIAL HepG2 Assay for human Peroxisome Proliferator-activated Receptor alpha (PPARa) (AID 2283001; active = hit-call score of the fitted dose curve at least 0.9, where 1 is the maximum). In outline:
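Read-out is fluorescence of reporter cDNA fragments resolved by capillary electrophoresis after RT-PCR. Human HepG2 liver cells carried transfected PPARa-Gal4 chimera and GAL4-UAS reporter units, treated 24 h; activity scored as increase over DMSO.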

Test [12] deals with human Peroxisome Proliferator-activated Receptor delta (PPARd), PPARD (gene 5467) (UniProt Q03181). As to the kind of experiment: ATG_PPARd_TRANS: Attagene TRANS-FACTORIAL HepG2 Assay for human Peroxisome Proliferator-activated Receptor delta (PPARd) (AID 2283002; active = hit-call score of the fitted dose curve at least 0.9, where 1 is the maximum). The method in brief: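 Cell-based TRANS reporter: HepG2, transient MRTU transfection, 24 h exposure. Readout = reporter mRNA (RT-PCR/CE, 6-FAM). Gain-of-signal fit vs DMSO control.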

Read-out in test [13]: Intercellular Adhesion Molecule 1 (ICAM1), ICAM1 (gene 3383)
Kind of test: BSK_3C_ICAM1: BioMAP Diversity Plus: 3C Assay for Intercellular Adhesion Molecule 1 (ICAM1) Biomarker Activity (AID 2283003). The following applies: primary human endothelial cells (HUVEC); actives raise or lower the signal. The method in brief: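 HUVEC primary cells stimulated under 3C conditions; ICAM1 measured by ELISA 24 h after compound dosing. Curves fitted bidirectionally against the DMSO baseline. Overt cytotoxicity checked by SRB staining of parallel cultures.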

For test [14], the target named is human Retinoic Acid Receptor beta (RARb), RARB (gene 5915) (UniProt P10826). Kind of test: ATG_RARb_TRANS: Attagene TRANS-FACTORIAL HepG2 Assay for human Retinoic Acid Receptor beta (AID 2283004; active = hit-call score of the fitted dose curve at least 0.9, where 1 is the maximum). In outline: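 Readout is reporter mRNA induction: RNA reverse-transcribed, PCR-amplified, FAM-labelled, HpaI-cut and resolved by capillary electrophoresis. Transiently transfected HepG2 cells carrying exogenous NR–Gal4 chimeras were dosed for 24 h; activity fitted upward relative to DMSO.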

The target in test [15] is Retinoic acid receptor alpha (Homo sapiens) (UniProt P10276). As to the kind of experiment: ATG_RARa_TRANS: Attagene TRANS-FACTORIAL HepG2 Assay for human Retinoic Acid Receptor alpha (RARa) (AID 2283005; active = hit-call score of the fitted dose curve at least 0.9, where 1 is the maximum;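 for AC50: potency for increased reporter signal meaning RARa activation over DMSO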). The method in brief: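 Reporter transcripts, measured by RT-PCR with fluorescent labeling and capillary electrophoresis after 24 h dosing, reflect activity of an exogenous human RARa–GAL4 fusion in transiently transfected HepG2. Fitted for increase relative to DMSO.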

Test [16] can be described thus: BSK_3C_Proliferation: Cell Proliferation Assessment in the BioMAP Diversity Plus: 3C Assay (AID 2283006).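 For AC50: potency may reflect either rise or fall in cell number versus DMSO.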 The following applies: primary human endothelial cells (HUVEC). The method in brief: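 Subconfluent HUVEC (3C system) cultured with chemical; relative cell number read at 48 h by sulforhodamine B total-protein staining (0.1% SRB after 10% TCA fixation, 560 nm). Bidirectional fit relative to DMSO.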

The target of test [17] is Peroxisome proliferator-activated receptor gamma (Homo sapiens) (UniProt P37231). Kind of test: ATG_PPARg_TRANS: Attagene TRANS-FACTORIAL HepG2 Assay for human Peroxisome Proliferator-activated Receptor-gamma (PPARg) (AID 2283007; active = hit-call score of the fitted dose curve at least 0.9, where 1 is the maximum). The method in brief: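 Human hepatoma HepG2, transient MRTU transfection, 24 h treatment. mRNA reporter signal by RT-PCR plus capillary electrophoresis, fluorescence detection; fitted for increase over DMSO negative control.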

Test [18] concerns the target Nuclear receptor subfamily 1 group I member 2 (Homo sapiens) (UniProt O75469). As to the kind of experiment: ATG_PXR_TRANS: Attagene TRANS-FACTORIAL HepG2 Assay for human Pregnane X Receptor (PXR) (AID 2283008; active = hit-call score of the fitted dose curve at least 0.9, where 1 is the maximum). The method in brief:
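Fluorescence intensity of FAM-labelled, HpaI-digested reporter amplicons, separated by capillary electrophoresis, quantifies induction. HepG2 cells with PXR-Gal4 trans-reporter system were exposed 24 h; DMSO defines baseline.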

Test [19] concerns the target human Retinoic Acid Receptor gamma (RARg), RARG (gene 5916) (UniProt P13631). As to the kind of experiment: ATG_RARg_TRANS: Attagene TRANS-FACTORIAL HepG2 Assay for human Retinoic Acid Receptor gamma (RARg) (AID 2283009; active = hit-call score of the fitted dose curve at least 0.9, where 1 is the maximum). In outline: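 HepG2 transiently transfected with GAL4-UAS reporter units and chimeric NR-Gal4 constructs; 24 h compound exposure. Reporter mRNA quantified by RT-PCR, FAM labeling, HpaI digestion and capillary electrophoresis; gain-of-signal versus DMSO.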

The nature of test [20]: ATG_NFI_CIS: Attagene CIS-FACTORIAL HepG2 Assay for human Nuclear Factor I (NFI) (AID 2282989). The following applies: HepG2 cis-regulatory reporter, NFI response element transcription; actives raise or lower the signal. In outline:
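Endogenous TF activity in HepG2 cells transiently transfected with cis-element-driven multiplexed reporter units, read 24 h after dosing. Reporter mRNA quantified by RT-PCR, 6-FAM labelling, HpaI digestion and capillary electrophoresis; bidirectional fit versus DMSO.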

Values joined by “and” are separate entries in the source; they are usually repeats but may differ in a detail not shown here. Equal values may be shown once. Records with an inconclusive call do not appear. Active and inactive are the calls of the source. Rule for the calls, unless noted: active = hit-call score of the fitted dose curve at least 0.9, where 1 is the maximum; inactive = score below 0.9.

human Retinoic Acid Receptor gamma (RARg), RARG (gene 5916), sequence (P13631 whole entry, looked up, the tested form may be a part): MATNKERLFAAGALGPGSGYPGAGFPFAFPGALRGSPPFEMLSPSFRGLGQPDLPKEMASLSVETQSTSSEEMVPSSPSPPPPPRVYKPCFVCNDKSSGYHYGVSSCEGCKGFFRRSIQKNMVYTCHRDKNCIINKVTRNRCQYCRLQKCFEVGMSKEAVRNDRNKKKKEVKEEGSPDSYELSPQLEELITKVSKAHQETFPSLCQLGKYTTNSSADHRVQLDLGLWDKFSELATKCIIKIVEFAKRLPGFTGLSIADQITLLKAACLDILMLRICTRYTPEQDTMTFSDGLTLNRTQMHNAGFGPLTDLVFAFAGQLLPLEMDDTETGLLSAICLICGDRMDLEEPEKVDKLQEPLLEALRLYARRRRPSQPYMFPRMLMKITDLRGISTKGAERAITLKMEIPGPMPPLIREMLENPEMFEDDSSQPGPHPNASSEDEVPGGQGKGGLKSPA
Peroxisome proliferator-activated receptor gamma (Homo sapiens), sequence (P37231 whole entry, looked up): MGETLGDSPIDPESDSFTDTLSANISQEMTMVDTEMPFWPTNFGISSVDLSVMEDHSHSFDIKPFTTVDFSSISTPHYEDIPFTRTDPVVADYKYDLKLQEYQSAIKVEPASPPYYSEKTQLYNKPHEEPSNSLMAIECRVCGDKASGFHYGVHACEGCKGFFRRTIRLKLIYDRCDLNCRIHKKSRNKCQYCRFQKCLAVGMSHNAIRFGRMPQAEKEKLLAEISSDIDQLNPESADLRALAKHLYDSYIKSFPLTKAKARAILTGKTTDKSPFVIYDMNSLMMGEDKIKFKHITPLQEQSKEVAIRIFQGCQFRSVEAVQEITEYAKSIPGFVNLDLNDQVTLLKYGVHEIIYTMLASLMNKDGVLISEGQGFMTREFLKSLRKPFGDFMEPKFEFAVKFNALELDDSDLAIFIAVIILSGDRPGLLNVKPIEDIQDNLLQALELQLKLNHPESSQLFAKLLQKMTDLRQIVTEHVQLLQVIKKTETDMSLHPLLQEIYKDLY
human Peroxisome Proliferator-activated Receptor delta (PPARd), PPARD (gene 5467), sequence (Q03181 whole entry, looked up): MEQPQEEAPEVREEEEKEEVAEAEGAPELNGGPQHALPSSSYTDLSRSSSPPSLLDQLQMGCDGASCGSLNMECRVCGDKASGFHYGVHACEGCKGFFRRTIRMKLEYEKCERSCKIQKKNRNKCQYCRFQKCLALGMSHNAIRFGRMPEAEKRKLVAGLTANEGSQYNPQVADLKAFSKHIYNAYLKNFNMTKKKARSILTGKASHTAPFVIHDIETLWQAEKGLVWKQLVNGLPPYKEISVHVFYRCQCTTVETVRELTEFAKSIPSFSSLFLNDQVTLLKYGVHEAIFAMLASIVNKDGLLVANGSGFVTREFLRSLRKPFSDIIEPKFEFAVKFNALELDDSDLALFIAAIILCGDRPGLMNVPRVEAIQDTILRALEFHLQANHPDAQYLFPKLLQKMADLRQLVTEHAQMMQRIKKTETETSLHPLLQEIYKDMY
Myc proto-oncogene protein (Homo sapiens), sequence (P01106 whole entry, looked up): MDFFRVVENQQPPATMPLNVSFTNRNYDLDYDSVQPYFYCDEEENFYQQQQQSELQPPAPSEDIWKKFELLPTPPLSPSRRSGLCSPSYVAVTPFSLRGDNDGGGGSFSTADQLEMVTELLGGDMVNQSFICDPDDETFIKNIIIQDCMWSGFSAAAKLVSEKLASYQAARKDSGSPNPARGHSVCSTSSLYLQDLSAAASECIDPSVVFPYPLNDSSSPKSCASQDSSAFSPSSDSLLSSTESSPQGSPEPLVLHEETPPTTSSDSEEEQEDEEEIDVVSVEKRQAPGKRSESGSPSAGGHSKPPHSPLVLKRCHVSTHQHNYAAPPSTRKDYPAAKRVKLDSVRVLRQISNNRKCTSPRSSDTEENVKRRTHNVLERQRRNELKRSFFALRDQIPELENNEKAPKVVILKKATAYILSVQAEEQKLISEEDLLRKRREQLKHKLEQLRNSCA
Cellular tumor antigen p53 (Homo sapiens), sequence (P04637 whole entry, looked up): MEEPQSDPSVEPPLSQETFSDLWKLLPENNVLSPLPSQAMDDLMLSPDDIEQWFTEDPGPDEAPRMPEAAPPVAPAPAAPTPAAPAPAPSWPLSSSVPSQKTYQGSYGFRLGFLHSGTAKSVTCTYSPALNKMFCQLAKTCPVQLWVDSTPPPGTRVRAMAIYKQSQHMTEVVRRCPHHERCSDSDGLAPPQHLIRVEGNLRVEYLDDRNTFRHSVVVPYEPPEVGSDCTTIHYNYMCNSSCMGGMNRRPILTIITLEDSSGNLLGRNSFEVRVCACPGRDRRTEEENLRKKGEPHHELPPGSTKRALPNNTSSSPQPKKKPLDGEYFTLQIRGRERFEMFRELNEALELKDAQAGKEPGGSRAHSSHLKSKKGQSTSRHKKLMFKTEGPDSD
Nuclear receptor subfamily 1 group I member 2 (Homo sapiens), sequence (O75469 whole entry, looked up, the tested form may be a part): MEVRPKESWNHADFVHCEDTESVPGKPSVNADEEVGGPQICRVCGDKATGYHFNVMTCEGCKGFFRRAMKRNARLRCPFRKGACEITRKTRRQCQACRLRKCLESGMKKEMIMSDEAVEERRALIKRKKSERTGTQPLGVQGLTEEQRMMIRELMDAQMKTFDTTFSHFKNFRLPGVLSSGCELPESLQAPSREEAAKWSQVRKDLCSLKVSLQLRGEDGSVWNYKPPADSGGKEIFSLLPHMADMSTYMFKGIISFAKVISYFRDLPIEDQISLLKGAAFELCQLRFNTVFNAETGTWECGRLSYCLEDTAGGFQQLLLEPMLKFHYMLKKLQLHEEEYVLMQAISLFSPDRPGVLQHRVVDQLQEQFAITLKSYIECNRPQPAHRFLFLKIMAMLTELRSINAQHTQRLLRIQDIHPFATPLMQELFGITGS
Nuclear respiratory factor 1 (Homo sapiens), sequence (Q16656 whole entry, looked up): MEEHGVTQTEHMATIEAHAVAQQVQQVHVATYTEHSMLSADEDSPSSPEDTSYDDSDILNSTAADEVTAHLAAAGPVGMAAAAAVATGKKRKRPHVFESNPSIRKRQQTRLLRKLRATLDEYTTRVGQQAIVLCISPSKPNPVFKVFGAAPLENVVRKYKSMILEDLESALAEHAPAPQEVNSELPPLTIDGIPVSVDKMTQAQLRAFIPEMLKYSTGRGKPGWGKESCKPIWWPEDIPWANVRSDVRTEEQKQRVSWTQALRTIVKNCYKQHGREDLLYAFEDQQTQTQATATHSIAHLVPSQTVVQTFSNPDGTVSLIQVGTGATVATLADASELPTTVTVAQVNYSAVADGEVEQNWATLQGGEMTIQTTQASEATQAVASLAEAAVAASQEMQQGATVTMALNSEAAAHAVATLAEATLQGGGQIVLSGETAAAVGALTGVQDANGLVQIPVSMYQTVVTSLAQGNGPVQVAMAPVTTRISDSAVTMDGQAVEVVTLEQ
human Retinoic Acid Receptor beta (RARb), RARB (gene 5915), sequence (P10826 whole entry, looked up, the tested form may be a part): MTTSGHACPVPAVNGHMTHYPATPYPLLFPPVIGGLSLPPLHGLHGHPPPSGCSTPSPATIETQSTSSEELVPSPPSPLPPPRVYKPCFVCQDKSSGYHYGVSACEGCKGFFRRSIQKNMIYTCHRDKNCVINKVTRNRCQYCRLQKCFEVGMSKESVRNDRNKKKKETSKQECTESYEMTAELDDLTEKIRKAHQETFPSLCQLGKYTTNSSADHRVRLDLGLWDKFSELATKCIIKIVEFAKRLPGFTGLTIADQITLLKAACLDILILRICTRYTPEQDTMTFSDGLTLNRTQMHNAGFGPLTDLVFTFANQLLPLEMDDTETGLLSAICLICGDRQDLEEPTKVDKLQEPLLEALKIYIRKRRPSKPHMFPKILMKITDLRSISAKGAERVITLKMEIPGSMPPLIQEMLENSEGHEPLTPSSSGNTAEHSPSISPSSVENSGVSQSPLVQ
human Peroxisome Proliferator-activated Receptor alpha (PPARa), PPARA (gene 5465), sequence (Q07869 whole entry, looked up, the tested form may be a part): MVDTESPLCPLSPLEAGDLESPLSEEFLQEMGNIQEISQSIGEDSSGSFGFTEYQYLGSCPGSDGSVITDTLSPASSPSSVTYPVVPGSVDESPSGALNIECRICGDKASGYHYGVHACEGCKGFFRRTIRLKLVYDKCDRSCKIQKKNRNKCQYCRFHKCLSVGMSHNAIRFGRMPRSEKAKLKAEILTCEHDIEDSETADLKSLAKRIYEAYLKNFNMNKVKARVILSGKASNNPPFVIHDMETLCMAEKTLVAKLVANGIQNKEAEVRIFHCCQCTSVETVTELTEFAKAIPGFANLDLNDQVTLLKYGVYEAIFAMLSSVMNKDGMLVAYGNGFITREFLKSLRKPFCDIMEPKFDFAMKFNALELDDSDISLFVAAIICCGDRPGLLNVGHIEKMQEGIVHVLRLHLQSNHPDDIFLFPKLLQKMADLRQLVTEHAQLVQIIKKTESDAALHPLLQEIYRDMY
Retinoic acid receptor alpha (Homo sapiens), sequence (P10276 whole entry, looked up, the tested form may be a part): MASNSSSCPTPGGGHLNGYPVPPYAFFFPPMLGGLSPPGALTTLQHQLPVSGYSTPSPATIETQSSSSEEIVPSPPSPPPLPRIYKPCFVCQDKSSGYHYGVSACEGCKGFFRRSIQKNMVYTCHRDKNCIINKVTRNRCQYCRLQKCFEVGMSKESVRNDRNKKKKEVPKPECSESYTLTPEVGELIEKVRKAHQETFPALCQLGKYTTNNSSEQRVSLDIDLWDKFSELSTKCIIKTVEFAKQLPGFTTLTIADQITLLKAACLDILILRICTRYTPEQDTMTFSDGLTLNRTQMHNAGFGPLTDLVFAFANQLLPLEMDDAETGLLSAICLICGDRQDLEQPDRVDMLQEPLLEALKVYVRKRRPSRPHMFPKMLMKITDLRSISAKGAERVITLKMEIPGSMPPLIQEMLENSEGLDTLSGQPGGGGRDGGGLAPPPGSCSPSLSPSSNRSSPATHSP

For `CC(C)(C)C(=O)CC(=O)C(F)(F)C(F)(F)C(F)(F)F`, the call in test [1], in test [2], in test [3], in [4], in test [5] and in test [6] was inactive. Also, the result in test [7], in [8], in test [9], in [10], in [11] and in [12] was inactive. Also, the result in test [13], in [14], in test [15], in [17], in test [18] and in test [19] was inactive. Further, the concentration at half-maximal activity (AC50) in [16] was 43.3 µM (active) and 44.3 µM (active).
As to `CCO[Si](CCC(F)(F)C(F)(F)C(F)(F)C(F)(F)C(F)(F)C(F)(F)F)(OCC)OCC`, the outcome in [1], in test [2], in test [3], in [4], in [5] and in test [6] was inactive. Further, the result in test [7], in test [8], in test [9], in test [10], in [12] and in [13] was inactive. Also, the result in test [16], in test [17], in test [18] and in test [19] was inactive.
As for `CCc1ccc(C(c2ccc(CC)cc2)C(Cl)Cl)cc1`, the result in test [1], in test [2], in [7], in [12], in [13] and in [17] was inactive. For the same compound, the concentration at half-maximal activity (AC50) in [4] is 56.5 µM (active); in test [8] it was 12.2 µM (active); in test [9] it was 27.4 µM (active); in [10], 14.1 µM (active); in test [16] it was 13.1 µM (active); in test [18], 3.55 µM (active).
Regarding `Nc1cc(Cl)c(N)c(Cl)c1`, the outcome in test [1], in [20], in [2], in test [5], in test [6] and in test [11] was inactive. Moreover, the compound was classed as inactive in [19]. The AC50 in test [4] is 9.89 µM (active); in test [14], 26.5 µM (active); in test [15], 43 µM (active); in [17], 38.7 µM (active); in [18], 19.8 µM (active).

The term AC50 denotes the concentration at which the activity in the assay is half-maximal.

(Values after PubChem BioAssay (EPA / NIEHS).)
